# Experimental data: PubChem BioAssay (NCI)
# This is part of a sample that, as a whole, favours compounds with a hit. Of some 79,000 tested, about 15% had one in any assay. Unmarked numbers belong to inactive results. The source made the active and inactive calls. Rule as the data show it: active = growth inhibition above about 70%; inactive = the rest.
# Experiment: NCI Yeast Anticancer Drug Screen. Data for the CLN2oe strain (AID 163);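 also: 0% = growth of vehicle-only control cultures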
# Details: S. cerevisiae CLN2oe strain, stronger effect = higher value
# Description: Growth inhibition of yeast strains with defined genetic alterations is measured as a screen for potential anti-cancer activity. Selected strains with alterations in DNA damage repair or cell cycle control were exposed to compounds and growth inhibition was measured relative to vehicle treated controls. The strain used in this assay is CLN2oe
Compound,growth inhibition (at 1.2 µM) [%],growth inhibition (at 3.7 µM) [%],growth inhibition (at 11.0 µM) [%],growth inhibition (at 33.0 µM),growth inhibition (at 100.0 µM)
OC(c1ccc(Br)cc1)C(Cl)(Cl)Cl (stereo not given),25,10,18,87% (active),97% (active)
Cn1cnc(N)c1C(=N)[Se],1,-2,-3,11%,28%
CN(C)CCSC1=Nc2ccc(Cl)cc2C(c2ccccc2Cl)=NC1,-1,-1,4,15%,24%
C[C@@]12CCC(=O)C=C1CC[C@H]1C2=CC[C@]2(C)C1CC[C@@]2(C)O (stereo not given in full),32,-2,0,75% (active),93% (active)
O=C1NC(=S)NC(=O)C1=Cc1ccc([N+](=O)[O-])o1,9,-1,5,-9%,82% (active)
O=C1C=CC(=O)C1(Br)Br,-5,3,18,75% (active),98% (active)
Nc1nc(-c2ccccc2)c(-c2ccccc2)[se]1,3,-1,3,8%,15%
CCOC(=O)C1([Se]c2ccccc2)CCCC1=O (stereo not given),2,6,16,11%,68%
